The target of assay [1] is Protein kinase C eta type (Homo sapiens) (UniProt P24723). Particulars: at 1 µM; call rule not given here.
The target is the same in assay [2]. The settings on record: at 10 µM.
The target in assay [3] is Protein kinase C theta type (Homo sapiens) (UniProt Q04759). The settings on record: at 10 µM.
Assay [4] has as its target T1, Serine/threonine-protein kinase D1 (Homo sapiens) (UniProt Q15139).
T1 sequence (whole entry): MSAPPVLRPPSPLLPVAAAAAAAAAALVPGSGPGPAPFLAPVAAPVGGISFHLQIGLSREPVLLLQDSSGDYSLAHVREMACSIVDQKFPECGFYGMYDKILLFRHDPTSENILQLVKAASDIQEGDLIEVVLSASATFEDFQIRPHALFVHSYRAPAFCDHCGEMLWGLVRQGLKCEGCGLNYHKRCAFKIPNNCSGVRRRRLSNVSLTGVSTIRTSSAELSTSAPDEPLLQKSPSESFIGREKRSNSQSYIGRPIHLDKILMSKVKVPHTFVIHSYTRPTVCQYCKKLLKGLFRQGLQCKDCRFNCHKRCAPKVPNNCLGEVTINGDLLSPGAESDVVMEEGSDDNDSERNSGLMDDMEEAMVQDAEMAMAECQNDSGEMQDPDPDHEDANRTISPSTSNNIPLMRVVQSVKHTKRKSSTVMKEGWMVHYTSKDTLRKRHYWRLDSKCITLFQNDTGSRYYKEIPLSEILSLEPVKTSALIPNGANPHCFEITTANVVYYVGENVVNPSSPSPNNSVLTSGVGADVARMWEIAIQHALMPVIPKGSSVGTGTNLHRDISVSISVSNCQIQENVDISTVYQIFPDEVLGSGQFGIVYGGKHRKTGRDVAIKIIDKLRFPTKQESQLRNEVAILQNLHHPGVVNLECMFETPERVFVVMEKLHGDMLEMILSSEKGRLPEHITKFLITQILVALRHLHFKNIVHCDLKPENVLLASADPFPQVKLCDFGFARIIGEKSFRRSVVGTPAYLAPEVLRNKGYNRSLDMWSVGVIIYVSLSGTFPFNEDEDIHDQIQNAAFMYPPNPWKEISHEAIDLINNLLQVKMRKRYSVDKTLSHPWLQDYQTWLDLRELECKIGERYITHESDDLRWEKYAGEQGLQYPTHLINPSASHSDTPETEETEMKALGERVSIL
The settings on record: at 1 µM.

The target in assay [5] is T2, Serine/threonine-protein kinase D2 (Homo sapiens) (UniProt Q9BZL6).
T2 sequence (whole entry): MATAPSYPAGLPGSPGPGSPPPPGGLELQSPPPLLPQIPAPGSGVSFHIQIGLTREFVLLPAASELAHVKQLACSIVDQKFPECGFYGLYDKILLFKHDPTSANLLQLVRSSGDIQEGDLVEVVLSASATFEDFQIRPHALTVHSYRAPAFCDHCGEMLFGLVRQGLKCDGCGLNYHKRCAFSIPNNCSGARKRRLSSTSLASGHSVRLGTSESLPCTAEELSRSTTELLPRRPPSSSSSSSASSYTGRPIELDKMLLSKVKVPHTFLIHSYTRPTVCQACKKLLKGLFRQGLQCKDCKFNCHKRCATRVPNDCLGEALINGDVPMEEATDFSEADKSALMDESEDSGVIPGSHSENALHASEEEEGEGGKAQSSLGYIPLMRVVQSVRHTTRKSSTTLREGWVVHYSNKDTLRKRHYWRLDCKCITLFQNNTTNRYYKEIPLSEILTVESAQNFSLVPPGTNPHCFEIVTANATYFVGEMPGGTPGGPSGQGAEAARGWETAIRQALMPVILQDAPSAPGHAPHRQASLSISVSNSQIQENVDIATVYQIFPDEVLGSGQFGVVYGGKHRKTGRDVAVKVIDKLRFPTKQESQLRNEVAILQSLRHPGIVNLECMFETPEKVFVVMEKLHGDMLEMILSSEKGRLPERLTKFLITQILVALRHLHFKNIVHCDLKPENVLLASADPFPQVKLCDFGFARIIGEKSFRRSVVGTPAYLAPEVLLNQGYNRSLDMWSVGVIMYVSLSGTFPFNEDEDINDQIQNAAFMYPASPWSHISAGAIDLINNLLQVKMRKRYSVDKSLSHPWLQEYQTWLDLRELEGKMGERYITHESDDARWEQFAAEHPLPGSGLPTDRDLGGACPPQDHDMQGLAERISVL
Particulars: at 1 µM.

The target in assay [6] is T2, Serine/threonine-protein kinase D2 (Homo sapiens). The settings on record: at 10 µM.
The target of assay [7] is Protein kinase C theta type (Homo sapiens) (UniProt Q04759). Particulars: at 1 µM.
For assay [8], the target named is T3, Protein kinase C iota type (Homo sapiens) (UniProt P41743).
T3 sequence (whole entry): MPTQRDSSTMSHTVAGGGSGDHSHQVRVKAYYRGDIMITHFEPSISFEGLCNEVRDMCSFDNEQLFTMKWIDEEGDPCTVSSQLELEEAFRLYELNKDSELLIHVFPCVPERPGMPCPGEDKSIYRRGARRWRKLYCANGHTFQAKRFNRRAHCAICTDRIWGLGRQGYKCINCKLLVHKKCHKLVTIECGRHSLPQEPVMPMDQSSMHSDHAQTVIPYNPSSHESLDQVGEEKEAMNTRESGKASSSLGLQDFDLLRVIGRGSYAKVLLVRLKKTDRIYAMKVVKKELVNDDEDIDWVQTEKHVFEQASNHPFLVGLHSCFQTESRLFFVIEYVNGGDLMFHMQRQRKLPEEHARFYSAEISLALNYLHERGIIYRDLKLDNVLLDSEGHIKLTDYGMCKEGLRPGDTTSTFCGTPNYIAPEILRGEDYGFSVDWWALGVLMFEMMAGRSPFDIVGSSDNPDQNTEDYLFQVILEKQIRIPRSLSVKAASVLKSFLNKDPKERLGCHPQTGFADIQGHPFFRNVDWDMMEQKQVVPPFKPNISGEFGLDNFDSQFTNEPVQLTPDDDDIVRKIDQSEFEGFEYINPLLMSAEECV
The settings on record: at 10 µM.

Assay [9] deals with T1, Serine/threonine-protein kinase D1 (Homo sapiens). The settings on record: at 10 µM.
Assay [10] concerns the target T3, Protein kinase C iota type (Homo sapiens). The settings on record: at 1 µM.

Protein kinase C eta type (Homo sapiens), sequence (P24723 whole entry): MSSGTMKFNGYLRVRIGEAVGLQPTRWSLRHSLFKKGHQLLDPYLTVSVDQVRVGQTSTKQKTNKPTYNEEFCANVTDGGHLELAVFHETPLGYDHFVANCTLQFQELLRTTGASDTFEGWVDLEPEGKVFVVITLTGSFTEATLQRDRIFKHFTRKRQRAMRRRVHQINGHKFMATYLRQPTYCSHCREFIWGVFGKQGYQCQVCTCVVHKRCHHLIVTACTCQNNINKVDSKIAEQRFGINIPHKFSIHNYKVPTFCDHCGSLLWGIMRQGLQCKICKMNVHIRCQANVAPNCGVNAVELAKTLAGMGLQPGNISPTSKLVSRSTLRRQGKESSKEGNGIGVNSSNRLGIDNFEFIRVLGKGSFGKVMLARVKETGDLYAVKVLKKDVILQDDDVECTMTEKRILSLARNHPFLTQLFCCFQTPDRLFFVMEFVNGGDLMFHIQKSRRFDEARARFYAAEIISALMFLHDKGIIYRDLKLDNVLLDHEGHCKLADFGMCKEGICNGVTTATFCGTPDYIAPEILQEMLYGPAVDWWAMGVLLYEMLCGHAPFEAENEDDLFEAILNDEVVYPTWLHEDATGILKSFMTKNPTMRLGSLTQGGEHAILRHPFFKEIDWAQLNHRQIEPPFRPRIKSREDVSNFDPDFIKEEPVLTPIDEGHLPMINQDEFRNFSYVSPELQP
Protein kinase C theta type (Homo sapiens), sequence (Q04759 whole entry, looked up): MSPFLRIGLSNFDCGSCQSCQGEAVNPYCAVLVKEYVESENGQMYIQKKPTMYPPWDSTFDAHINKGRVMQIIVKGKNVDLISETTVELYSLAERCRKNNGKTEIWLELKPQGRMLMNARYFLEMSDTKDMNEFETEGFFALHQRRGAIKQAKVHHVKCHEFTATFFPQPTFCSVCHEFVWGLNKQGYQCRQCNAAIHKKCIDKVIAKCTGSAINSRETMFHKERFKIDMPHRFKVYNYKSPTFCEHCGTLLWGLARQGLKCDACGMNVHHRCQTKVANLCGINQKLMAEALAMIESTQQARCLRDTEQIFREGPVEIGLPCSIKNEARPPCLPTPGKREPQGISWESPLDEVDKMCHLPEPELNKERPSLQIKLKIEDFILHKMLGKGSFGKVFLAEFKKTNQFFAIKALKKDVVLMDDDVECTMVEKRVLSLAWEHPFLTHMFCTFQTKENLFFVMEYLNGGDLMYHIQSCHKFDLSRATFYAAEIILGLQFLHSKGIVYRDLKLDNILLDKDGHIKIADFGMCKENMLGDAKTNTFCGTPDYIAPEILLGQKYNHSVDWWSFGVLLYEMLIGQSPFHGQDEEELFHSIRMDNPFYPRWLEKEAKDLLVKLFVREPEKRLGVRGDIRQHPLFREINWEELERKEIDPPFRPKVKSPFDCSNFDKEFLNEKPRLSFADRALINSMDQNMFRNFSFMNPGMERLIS

The residual activity is the signal under treatment as a percentage of the control signal. For the compound `COc1cc2c(cc1OC)-c1n[nH]c(Nc3cccc(F)c3)c1C2`, the residual activity in [1] was found to be 102%; in [2], 70%; in [3], 81%; in assay [4] it was 78%; in assay [5] it was 107%; in assay [6], 104%.
For `COc1ccc2c(c1)c(C1=C(c3c[nH]c4ccccc34)C(=O)NC1=O)cn2CCCN(C)C`, the residual activity in [1] turned out to be 10%; in assay [2] it was 2%; in [7], 3%; in [3] it was 1%; in [8], 62%; in assay [4] it was 108%. For the same compound, the values for the residual activity in [9], in assay [5] and in assay [6] were 58%, 98% and 102%, respectively.
Turning to `O=C1Cc2c([nH]c3ccc(Br)cc23)-c2ccccc2N1`, the residual activity in [1] was 72%; in [2], 94%; in assay [7] it was 49%; in assay [3], 31%; in assay [4], 99%; in [9] it was 80%.
As to `CC(C)c1nn(-c2c(Cl)cccc2Cl)c2nc(Cc3ccc(OCCO)cc3)[nH]c(=O)c12`, the residual activity in assay [1] was 92%; in assay [2], 91%; in assay [7], 90%; in assay [3], 80%; in [10] it was 99% (inactive); in assay [8], 102%. In addition, the residual activity stood at 95% in assay [9], 95% in assay [5] and 91% in [6].
As for `CC(C)(C)n1nc(Cc2cccc3ccccc23)c2c(N)ncnc21`, the residual activity in assay [1] is 77%; in assay [2], 86%; in [7], 98%; in [3], 92%; in assay [10] it was 115% (inactive); in [8], 82%. For the same compound, the values for the residual activity in assay [4], in assay [5] and in assay [6] were 22%, 80% and 24%, respectively.
On to `NC(=O)Nc1sc(-c2ccc(F)cc2)cc1C(N)=O`, for which the residual activity in assay [1] was 74%; in assay [2], 60%; in assay [7], 83%; in [3], 50%; in assay [10], 109% (inactive); in [8] it was 107%. Besides, the residual activity in assay [4] was 58%; in assay [9], 29%; in assay [5], 100%; in [6] it was 64%.
`O=C(c1cc2cc(O)ccc2[nH]1)c1cc2cc(O)ccc2[nH]1`: the residual activity in assay [2] is 77%; in assay [7], 83%; in [3], 67%; in assay [4], 80%; in assay [9], 23%.
As for `c1ccc(-c2cnc(Nc3ccc(OCCN4CCCC4)cc3)s2)cc1`, the residual activity in assay [7] was 115%; in [3] it was 102%.
For `O=c1cc(N2CCOCC2)oc2c(-c3ccccc3)cccc12`, the residual activity in assay [2] is 66%; in [8], 63%.
As for `O=C1NC(=O)C(c2cn(CCCO)c3ncccc23)=C1c1cnccn1`, the residual activity was determined as 87% in assay [2], 97% in assay [7] and 77% in [3].
For the compound `Fc1ccc(-c2nc3n(c2-c2ccncc2)CCS3)cc1`, the residual activity in assay [9] was 48%; in assay [6] it was 89%.
Regarding `O=C(NC(NC(=S)Nc1ccc(F)c([N+](=O)[O-])c1)C(Cl)(Cl)Cl)C(c1ccccc1)c1ccccc1` (configuration not stated), the residual activity was determined as 90% in assay [2]; 97% in [7]; 104% in assay [3]; 88% in [9]; 100% in assay [5]; 100% in [6].
For `O=c1c(-c2ccc(F)cc2)c(-c2ccncc2)[nH]n1-c1ccc(Cl)cc1`, the residual activity is 72% in assay [2]; 71% in assay [3]; 100% in assay [8]; 99% in assay [4]; 37% in assay [9]; 73% in assay [6].
Regarding `CC(C)(C)c1nc2c3ccc(F)cc3c3c(=O)[nH]ccc3c2[nH]1`, the residual activity in [4] came out at 8%; in [9], 16%; in assay [5], 40%; in assay [6], 22%.
As to `NCCNc1ncc(C(N)=O)c(Nc2cccc(C(F)(F)F)c2)n1`, the figures for the residual activity in assay [4] and in [9] were 35% and 8%, respectively.
As for `COc1ccc(Cl)cc1NC(=O)Nc1cc(C)nc2ccccc12`, the residual activity in [7] is 89%; in assay [3], 92%; in assay [10], 88% (inactive); in assay [8], 86%; in assay [4], 95%; in [9], 87%.
